# Screening results deposited in PubChem BioAssay by National Center for Advancing Translational Sciences (NCATS).
# GPT2 inh: GPT2 alanine aminotransferase inhibition | Potency, µM (top dose mostly 57.7 µM), usual class: inhibitors | Recombinant GPT2, coupled pyruvate oxidase/HRP Amplex Red fluorescence | hit rate 0.25% among 100,000 | AID 1671188; further: nearly all actives have a fitted effect of over 60% in size
#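 Recombinant GPT2 (10ng/uL) with 250uM a-KG and 2mM L-alanine, 30 min at room temperature, in HEPES pH 7.5 buffer. Pyruvate detected by pyruvate oxidase/HRP/Amplex Red fluorescence after 30 min in the dark; AOA (50uM) as positive control.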
# NIH3T3 tox: kills NIH 3T3 cells | NIH 3T3 viability, CellTiter-Glo ATP luminescence, 48-72 h | Potency, µM (series often up to 96.7 µM), hits mostly inhibitors | hit rate 4.3% among 94,000 | AID 1345082; further: nearly all actives have a fitted effect of over 55% in size
#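 NIH 3T3 cells at 400 cells/well received 23 nL of compound by pintool and were incubated 48 or 72 h at 37 °C. Viability was read as ATP-coupled CellTiter-Glo luminescence.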
# HEK293 tox: cytotoxic compounds in HEK 293 cells. HEK 293 viability, ATP luminescence (CellTiter-Glo), 48-72 h. Potency, µM (doses to about 115 µM), usual class: inhibitors. hit rate 6.6% among 94,000; further: nearly all actives have a fitted effect of over 60% in size
#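 Read-out: CellTiter-Glo ATP luminescence. Cells: HEK 293, 250 cells/well. Exposure: 48 or 72 hr, 37 degree Celsius.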
# hNpr1 antagonist: antagonists of human natriuretic peptide receptor Npr1. P16066. HEK293 hNpr1 GloSensor cGMP, ANP-stimulated luminescence. Potency, µM (titrated, usually from 46.3 µM), hits mostly inhibitors. hit rate 1.6% among 76,000. AID 1347048; calls by dose curve; further: nearly all actives have a fitted effect of over 60% in size
#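 Compound pre-incubated 30 min at room temperature on GloSensor-loaded HEK293 cells stably carrying hNpr1 and the pGS-40F cGMP biosensor. Stimulation uses hNppA at 0.1 nM final; luminescence is taken at baseline and 20 min post-agonist.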
# Luciferase inh: Photinus pyralis luciferase inhibition; P08659; hit rate 2.5% among 76,000; Potency, µM (titrated, usually from 115 µM), actives largely listed as inhibitors; purified P. pyralis luciferase, luminescence, biochemical; AID 1347043; further: nearly all actives have a fitted effect of over 65% in size
# Target sequence (P08659 whole entry, looked up): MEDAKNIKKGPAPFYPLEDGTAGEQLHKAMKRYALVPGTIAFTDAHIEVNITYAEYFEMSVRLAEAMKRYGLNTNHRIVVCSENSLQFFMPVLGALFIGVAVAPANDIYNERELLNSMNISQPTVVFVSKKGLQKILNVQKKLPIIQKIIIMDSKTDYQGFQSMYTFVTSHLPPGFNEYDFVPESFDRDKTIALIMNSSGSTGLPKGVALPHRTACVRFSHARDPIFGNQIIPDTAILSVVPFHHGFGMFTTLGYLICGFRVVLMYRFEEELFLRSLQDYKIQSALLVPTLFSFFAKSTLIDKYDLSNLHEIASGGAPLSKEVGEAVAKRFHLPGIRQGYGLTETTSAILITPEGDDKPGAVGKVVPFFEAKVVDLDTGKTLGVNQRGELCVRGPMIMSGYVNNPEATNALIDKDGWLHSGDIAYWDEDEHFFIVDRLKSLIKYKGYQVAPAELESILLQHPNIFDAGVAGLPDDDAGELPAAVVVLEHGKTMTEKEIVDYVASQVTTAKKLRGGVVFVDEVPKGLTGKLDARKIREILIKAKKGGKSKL
#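 Biochemical qHTS: compound (6-point titration) added to 10uM D-luciferin plus 10uM ATP in Tris acetate pH 7.5 buffer with Mg, Tween-20 and BSA, then purified enzyme at 10nM; light output imaged.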
# Hits are given with their value; n = inactive; u = inconclusive; x = not tested or not shown. An excerpt weighted towards active compounds, which were near 10% of everything screened. Unless noted, the call rests on the fitted dose curve; in most records, active means well fitted curve in the direction sought with a large enough effect; inconclusive means small, poorly fitted or top-dose-only effect, or another doubt; inactive means no such curve, though single readings can be large; an effect the other way counts as inactive or inconclusive.
SMILES,GPT2 inh,NIH3T3 tox,HEK293 tox,hNpr1 antagonist,Luciferase inh
CN1Cc2ncnc(N3CCN(Cc4ccccc4)CC3)c2CN(c2ccc(Cl)cc2)C1=O,n,n,u,n,n
O=c1[nH]nc2n1CCN(Cc1ccc(OC(F)(F)F)cc1)CC2,n,n,n,n,n
O=C(Cc1cccc(Cl)c1)NC1CCN(c2cc(-c3ccccc3)[nH]n2)CC1,n,32µM,u,n,n
Cc1ccc(-c2noc([C@@H]3Cc4nc[nH]c4CN3C(=O)NC(C)C)n2)cc1,n,u,n,n,n
CC(C)CC(=O)N1CCC2(CC1)CN(Cc1ccccc1)CC2CO (centres undefined),n,u,u,n,n
CC(=O)NC1(C)CN(Cc2ccc(-c3cccc(C(F)(F)F)c3)s2)C1,n,45µM,63µM,u,13µM
Cc1ccc2c(n1)N(C)[C@H](CO)CCN(CC1CCCCC1)C2,n,u,45µM,n,n
CC(C)C[C@@H]1N[C@H](C(=O)NCc2ccccn2)Cc2cn(Cc3ccncc3)c3cccc1c23,u,u,25µM,n,n
Cc1ccc(-c2noc([C@@H]3Cc4nc[nH]c4CN3C(=O)c3ccccc3)n2)cc1,n,n,n,n,40µM
O=C1Nc2ccc(-c3ccc4c(c3)OCO4)cc2C(=O)N2CCN(C(=O)c3cccs3)C[C@@H]12,n,35µM,32µM,n,n
O=S(=O)(Cc1ccccc1)N1CCC(F)(c2nc(-c3ccncc3)no2)CC1,n,u,u,x,x
O=C(C[C@H]1NC(=O)c2ccccc2NC1=O)Nc1nc(-c2cccnc2)cs1,n,u,45µM,n,n
COC1CN(c2cccc(F)c2)C12CCN(C(=O)NCCc1ccccc1)CC2 (centres undefined),n,u,50µM,n,n
C[C@H]1[C@@H]2[C@@H](O)C([C@H](C)C(=O)N3CCCCC3)CC[C@@]2(C)CC[C@@H]1NC(=O)c1ccccn1 (some centres undefined),u,n,n,n,n
COc1ccc(NC(=O)N2Cc3[nH]cnc3C[C@H]2c2nc(-c3ccc(F)cc3)no2)cc1,n,50µM,u,n,u
O=C(Nc1ccc(F)cc1F)c1cnc(-c2ccc(F)cc2)nc1-c1ccncc1,n,n,n,n,n
CC(=O)NC1CC2(CCN(C(=O)c3ccccc3)CC2)c2ccccc21 (centres undefined),n,n,n,x,x
Cc1cccc(NC(=O)N2CCc3c(c4cc(F)ccc4n3C)C2)c1,n,u,u,n,u
Cc1n[nH]c(C)c1C(NC(=O)c1scc2c1OCCO2)C(=O)O (centres undefined),n,n,n,n,n
CCc1nn(-c2ccccc2)c(Oc2cccc(C)c2)c1CCC(=O)N1CCOCC1,n,u,40µM,n,n
COc1ccc(Nc2ccc3ncn(-c4ccccc4)c(=O)c3n2)cn1,n,100µM,100µM,n,n
Cc1cc(C(=O)N2CCC(F)CC2)c2c(C3CCNC3)noc2n1 (centres undefined),n,n,n,x,x
COCCN1Cc2ccc(NCC(C)C)nc2C(C)(C(=O)Nc2cccc(F)c2)C1 (centres undefined),n,25µM,45µM,n,n
O=C1NC[C@@H](CCC(=O)N2CCCC2)N2C[C@@H](NCc3cccc(Cl)c3)C[C@@H]12,n,n,n,n,n
COc1ccc(-c2nc(C)nc3c2CN([S+](=O)([O-])c2cccs2)CC3)cc1,n,28µM,n,x,x
SMILES,GPT2 inh,NIH3T3 tox,HEK293 tox,hNpr1 antagonist,Luciferase inh
Cc1cccc(NC(=O)N2CC(Oc3ccccc3-c3nc(-c4ccccc4)no3)C2)c1,n,n,n,n,n
Cn1ncc2c(C(=O)Nc3cccc(Cl)c3)cc(-c3ccc(Cl)cc3Cl)nc21,n,32µM,22µM,x,x
O=C1CC(c2ccccc2)N(C(=O)CNS(=O)(=O)c2cccc(F)c2)CCCCCN1 (centres undefined),n,n,n,n,n
COc1cc(C)ccc1OCc1cc(C(=O)N(C)Cc2ncccc2C)no1,n,35µM,40µM,n,n
CC1(C)[C@H]2CC[C@@H](CNC(=O)N3CCCC3)[C@@H]1C2,n,u,63.1µM,n,n
O=C(NC1CCCN(c2cc(-c3ccccc3)[nH]n2)C1)c1ccc(C(F)(F)F)cc1 (centres undefined),n,u,u,n,n
c1ccc(-c2nc3c(c(NCC4OCCc5ccccc54)n2)CCNCC3)nc1 (centres undefined),n,79µM,u,n,n
Cc1cc(=O)n(CC(=O)Nc2ccc(C(F)(F)F)cc2)c(N2CCOCC2)n1,n,n,u,n,n
Cn1ncc2c(C(=O)Nc3cccc(Cl)c3)cc(-c3ccccc3F)nc21,x,n,u,x,x
CC(C)CCNc1ccc2nncn2n1,n,n,n,n,n
COc1ccc(NC(=O)N2Cc3[nH]cnc3C[C@H]2c2nc(-c3ccc(C)cc3)no2)cc1,n,u,u,u,63µM
CC(=O)NC1CCN(c2nc3ncccc3o2)CC1,n,n,n,n,n
CCOCC1(C)COc2ccc(C(=O)NCCc3ccccc3)cc2N1 (centres undefined),n,u,u,n,22µM
COc1ccc(C(=O)N2CCC(n3cc(-c4nc(-c5ccccc5)no4)nn3)C2)cc1OC (centres undefined),n,n,u,u,u
O=C(C[C@@H]1CCNC[C@@H]1Cc1cc(COc2ccccc2)on1)N1CCC(n2c(=O)[nH]c3ccccc32)CC1,n,n,n,n,n
CCCCS(=O)(=O)N1C[C@@H](COC)[C@H](C(=O)NC)C1,n,n,n,n,n
COCCC(=O)N1C[C@@H](COc2cccnc2)[C@H](c2ccccn2)C1,n,n,n,n,n
CC(=O)c1ccc(NC(=O)O[C@@H]2CO[C@H]3[C@@H]2OC[C@@H]3NC(=S)NC2CCCCC2)cc1,n,n,79µM,n,n
O=C(c1cccnc1)N1CC[C@H](c2nc3ccccc3s2)C1,n,n,u,n,n
O=C(NCCc1ccccc1)C1CCN(Cc2ccccc2-c2ccccc2F)CC1,x,n,u,x,x
O=C(C1CCN(c2nccc(Nc3ccccc3Cl)n2)CC1)N1CCN(Cc2ccccc2)CC1,n,32µM,u,x,x
Cc1ccccc1Nc1cnc2ccc(N3CCOCC3)nn12,u,u,56.2µM,u,n
C#CCNC(=O)c1cc(-c2cccc(C(F)(F)F)c2)c2cccn2n1,n,50µM,u,x,x
